Consider 59 sequences from the supplement of paper PMC11417369.

In all, about 25,000 sequences were measured (“ln(normalized median fluorescence intensity)”: median about 7.1, highest 2% from about 10 on). Many of the other results were omitted from the sample, so the highest values are more common in it than they were.

In the assay the test system is PfSIP2 AP2 domain 1 (GST-tagged). The experiment in a line: gcPBM binding intensity (ln(normalized median fluorescence intensity)); higher = stronger DNA binding. In short, it runs like this:
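An Agilent 4 × 180k array carrying primer-extended double-stranded 36-bp intergenic genomic probes and negative controls received GST-tagged P. falciparum DNA-binding domains expressed in E. coli, about 25 μg on average, for 1 h. The binding buffer contained 1× PBS, 1% milk, 0.2 mg/ml BSA, 0.5% salmon testes DNA and 0.03% Triton X-100. Binding intensity is the top Masliner-normalised natural-log median intensity across replicate spots of either probe orientation, read after Alexa488 anti-GST antibody staining and a 488 nm scan.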
“TCCTTTTTGAAATGTTGTACTTTTTTTATCTTTCAT [XGTACX_site953]”: the “gcPBM binding intensity (ln)” value was found to be 7.12.
Take “TAATAATTAATTAATATAATATTTTTTCATAATTAT [XGTACX_negctrl_site602]”: the “gcPBM binding intensity (ln)” value is 6.82.
As to “AATTTCTTTTTCGATATACACACTGTATGTGTCTAA [CACACA_site3975]”, the “gcPBM binding intensity (ln)” value was found to be 6.94.
Regarding “TTAACAAAATTTCCGTGTACGTAAATAAGAACATAG [XGTACX_site7200]”, the “gcPBM binding intensity (ln)” value came out at 7.25.
Consider “TGTTATTATAACATTTTTTTCAAAATAGCTTTAGAA [CACACA_negctrl_site266]”, for which the “gcPBM binding intensity (ln)” value was found to be 6.77.
Regarding “TATAATAGTTCATAGGTGCAATATAATAAATTTATA [GTGCAC_site9573]”, the “gcPBM binding intensity (ln)” value is 9.98.
As for “CCTTTCCTTTTATAAGTGCATATAACAAATGTATAC [GTGCAC_site9872]”, the figure is 8.88; as for “CTATAATATTAGTGCACACACAAAAATGTACTAAAC [CACACA_site6442]”, 11.3; as for “TATTATTTTTCATATGCATGCAAAAATAAAAAAATA [TGCATGCA_site350]”, 7.05.
With “TATAAATACATACGTACACACAAATATTAAAATATA [CACACA_site5129]”, the “gcPBM binding intensity (ln)” value came out at 7.35.
The result for “GAATATGAATATTTGCGTACTTATATAACTGTTCTA [XGTACX_site883]” reads 6.83; that for “ATATATTCCATAAAGGTGCTGTTAACGTGTCAACGT [GTGCAC_site9402]”, 7.84.
In the case of “TACATAAATTTTAATACATGCAAATAAAATATATAA [TGCATGCA_site131]”, the “gcPBM binding intensity (ln)” value amounted to 6.94.
For the sequence “TAATATATGTATTGCACACCTATAACCATTATTTCT [CACACA_site1498]”, the “gcPBM binding intensity (ln)” value came out at 7.06.
As for “GAAAATTTAAAAAGAGTGCATTATATGTTTGAATAT [GTGCAC_site9564]”, the “gcPBM binding intensity (ln)” value stood at 9.18.
For the sequence “TATATATATATATATATATATATGTATGTGCATTTA [TGCATGCA_negctrl_site53]”, the “gcPBM binding intensity (ln)” value is 9.08.
For the sequence “TAAAATTTAAAATATACACACAAAAAGTTATTACAA [CACACA_site4080]”, the “gcPBM binding intensity (ln)” value amounted to 6.93.
As for “ATATATTTGATAAGAGTGCACAAATACATACATACA [GTGCAC_site9704]”, the “gcPBM binding intensity (ln)” value was determined as 10.6.
On to “AAAAAGGAAATAATAACACACATTAATAATTATAAA [CACACA_site3401]”, for which the “gcPBM binding intensity (ln)” value is 6.67.
For the sequence “CATACACAAGAAAATTCACACACACCCATATATATA [CACACA_site9288]”, the “gcPBM binding intensity (ln)” value was 7.73.
With “AAAATCTAATATAATGCACACATAAAAAAAAAATCA [CACACA_site8871]”, the “gcPBM binding intensity (ln)” value is 7.17.
Regarding “CATATTCCCCCCCACACACACACACGCATACATACC [CACACA_site7148]”, the “gcPBM binding intensity (ln)” value is 10.1.
On to “TATTTTAACATTAGGTGTACATACAAAAATAAAAAT [XGTACX_site8577]”, for which the “gcPBM binding intensity (ln)” value is 7.37.
The result for “CCATTTTAAATATGCACACAGATGCACTAACACATT [CACACA_site5099]” reads 10.5.
As for “ATCGGTAATATTAACACACACATTTATTTATATTTA [CACACA_site6638]”, the “gcPBM binding intensity (ln)” value is 7.01.
“AGAAATAAGAAATATACACACATATATATATATATA [CACACA_site2808]”: the “gcPBM binding intensity (ln)” value came out at 9.79.
As for “CTTTGTAGTATATTAACACACAACTGTTTATAATAT [CACACA_site6038]”, the figure is 7.05; as for “TTAACGCTTATTTTTTGTACTTATTTTATTTTAAAT [XGTACX_site3977]”, 7.22; as for “ATTTATTTATCTAGCTATTCACCATTTTCTTTTGTT [CACACA_negctrl_site1259]”, 6.61.
The result for “AATATAAGAATATATACACACATAAATACATACATA [CACACA_site4128]” reads 7.01; that for “AAATATAATATATGCACACATACATACAGATATATA [CACACA_site4235]”, 7.09.
Turning to “TTTTTTTTTGGGGGTGCATGCAAGACATATATTTAA [TGCATGCA_site228]”, the “gcPBM binding intensity (ln)” value is 11.6.
Turning to “TTTGTTTGGTTTTGGTGTACTTTTTTTTTTTTTTCT [XGTACX_site2050]”, the “gcPBM binding intensity (ln)” value worked out at 7.16.
Take “TTTTTTTCAATATTTGCACACGATTAAAATATTTAA [CACACA_site5266]”: the “gcPBM binding intensity (ln)” value came out at 7.28.
As to “TACAAAAAAGAAGATATTCAAACAAAAACAAAAAAA [CACACA_negctrl_site1126]”, the “gcPBM binding intensity (ln)” value amounted to 6.8.
Regarding TAAAATAATATTTATGTGCACATATAATTATTAATT, the “gcPBM binding intensity (ln)” value was found to be 8.71.
Take “CATTTGCACCCGCACACACACATAAAAAGAAAAATA [CACACA_site4350]”: the “gcPBM binding intensity (ln)” value stood at 11.6.
Regarding TGCAAGCTTATATAGGTGCACATGTATACGTGTTCA, the “gcPBM binding intensity (ln)” value is 11.3.
For “ATATATATGTATATAACATGCAACATTTAATAATAA [TGCATGCA_site1018]”, the “gcPBM binding intensity (ln)” value is 7.18.
For the sequence “AAAAATAAAACAATTACACACATAATTTTATTTTTA [CACACA_site928]”, the “gcPBM binding intensity (ln)” value amounted to 6.86.
On to TTCTATTTTTTAAAAGTGCATATTATAAATATATAT, for which the “gcPBM binding intensity (ln)” value came out at 9.04.
For the sequence “TACATATTTTGTATATATTATTTATTTTATTAGTTT [XGTACX_negctrl_site85]”, the “gcPBM binding intensity (ln)” value stood at 6.74.
Consider “AAATAATATATTCTATATAATAAATTATAAATATAA [GTGCAC_negctrl_site558]”, for which the “gcPBM binding intensity (ln)” value was 6.58.
As for TGATTCTAACTTATGGTGCAACATTATGGACACCGT, the figure is 10.7; as for “CTTCTGGACAGGAATGCACACATTTTTTTTTCTTTT [CACACA_site1807]”, 7.
“TAATATGAAATGTGTACACACGCACCCACAAAAAAA [CACACA_site8949]”: the “gcPBM binding intensity (ln)” value was 10.7.
With “ATTAAAGAGAGACATCAACACACATACGTATGTATA [CACACA_site8393]”, the “gcPBM binding intensity (ln)” value was determined as 6.94.
Take “TATATCTGTTTATATTGTACACATATATATATATAT [XGTACX_site714]”: the “gcPBM binding intensity (ln)” value came to 9.28.
Consider “TGATAAAATATTAAATTATTTCTTTATTTAAAGATT [CACACA_negctrl_site370]”, for which the “gcPBM binding intensity (ln)” value was 6.67.
As for “TATTAACTCAATAGCGCACACTTTTAATATTTTATA [CACACA_site4973]”, the figure is 7.33; as for “TTCTATATTATATATGCATGTGTTATTCTTATTTTC [TGCATGCA_site92]”, 7.15; as for “TTAATTTATAAAAACACACACAGGTAAAAAGGTGCA [CACACA_site1177]”, 9.31.
As to “CCTTTATAAAAAAGTAGTACACAATGAATTTATAAT [XGTACX_site5523]”, the “gcPBM binding intensity (ln)” value was 7.1.
In the case of “CAGGTGCACTATATTACACACGCTTCTTTTTTTTTA [CACACA_site2069]”, the “gcPBM binding intensity (ln)” value turned out to be 12.4.
“TTTTTTATGCTAACTTCTTTTTCCTTATAAAATTGG [TGCATGCA_negctrl_site598]”: the “gcPBM binding intensity (ln)” value came out at 7.06.
“AATATATGCTTTCGTTATATTAAATTCAATTTAATG [GTGCAC_negctrl_site76]”: the “gcPBM binding intensity (ln)” value was found to be 6.95.
As to “CAATAGTTCTTATGGGTGCAAACCACATATATATAA [GTGCAC_site9606]”, the “gcPBM binding intensity (ln)” value amounted to 11.3.
Take “TTTTTTTTTTGATGTTGTACATATATATTATATATA [XGTACX_site6377]”: the “gcPBM binding intensity (ln)” value was determined as 7.17.
As for “ATATTATATATATACACACACACATGCATGCACATA [CACACA_site7917]”, the figure is 8.98.
